Compound activity (PubChem)
The list is not random: actives were taken first. Their share in the collection is about 3.5%.
ATG4B inhibitor = ATG4B (human) cysteine protease inhibition | ATG4B cleavage of LC3-PLA2, NBD-HPC fluorescence, 1 h | inhibition, % at 8.33 µM | 340,000 tested, 0.51% active | AID 504462; in the data active = inhibition above about 40%
Target sequence (Q9Y4P1 whole entry, looked up): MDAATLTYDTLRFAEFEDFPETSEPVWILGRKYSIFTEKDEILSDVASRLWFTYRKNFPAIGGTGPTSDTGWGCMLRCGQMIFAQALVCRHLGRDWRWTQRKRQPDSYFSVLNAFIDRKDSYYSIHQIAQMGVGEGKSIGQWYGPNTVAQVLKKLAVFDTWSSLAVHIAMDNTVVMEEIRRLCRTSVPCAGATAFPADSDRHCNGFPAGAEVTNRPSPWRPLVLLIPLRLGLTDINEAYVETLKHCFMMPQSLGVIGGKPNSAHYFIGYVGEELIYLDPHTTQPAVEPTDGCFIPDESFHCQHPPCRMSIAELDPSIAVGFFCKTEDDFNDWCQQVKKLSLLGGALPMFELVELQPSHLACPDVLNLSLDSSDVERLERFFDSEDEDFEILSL
CHRM1 PAM = positive allosteric modulators of human M1 muscarinic receptor; P11229; CHO-K1 hM1, Fluo-8 calcium fluorescence, ACh EC20; 0% = ACh EC20, 100% = maximal ACh; activation, % at 3 µM; 360,000 tested, 0.088% active; AID 588819; in the data active = activation above about 19%, passing the limit was not always enough
M1 ag = human M1 muscarinic receptor agonism. P11229. CHO-K1 hM1, Fluo-8 calcium fluorescence, agonist mode; 0% DMSO, 100% acetylcholine EC100. activation, % at 3 µM. 360,000 tested, 0.33% active. AID 588814;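 active = activation above the run's mean compound activation plus 3 SD, cut at about 16% in these data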;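 also: peak over basal fluorescence ratio within a 140 s kinetic read after compound addition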
Myeloid diff 2 = compounds promoting myeloid differentiation | ER-HoxA9 myeloid progenitors, lysozyme-GFP differentiation, flow cytometry | calls only at 10 µM | 360,000 tested, 1% active;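 active = normalized GFP-positive differentiation at or above the plate's own cutoff, the solvent-only control mean plus 3 SD; inconclusive = no clear call, values can overlap the other calls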;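 also: cells exposed to compound for four days before flow analysis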
M1 antag = blocks human M1 muscarinic receptor; P11229; CHO-K1 hM1, Fluo-8 calcium fluorescence, ACh EC80 antagonist; inhibition, % at 3 µM; 360,000 tested, 1.3% active;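 active = percent inhibition above its own plate's cutoff, namely the mean of that plate's compound wells plus 3 SD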;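 also: peak over basal fluorescence ratio during 140 s after agonist addition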
SKN-1 inh = inhibitors of C. elegans SKN-1; C. elegans VP596 Pgst-4::GFP/RFP ratio, acrylamide-induced, 24 h; inhibition, % at 21.8 µM; 360,000 tested, 0.49% active;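 active = interference check ratio from 0.5 to 1.5 plus GFP to RFP signal ratio inhibition reaching or exceeding a fixed threshold, cut at about 30% in these data, passing the limit was not always enough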
Each line names hits and unclear results; the compound was inactive in the other large screens.

COc1ccc(CNC(=O)CCCn2nc([N+](=O)[O-])cc2C)cc1	none
Cc1ccc(S(=O)(=O)NCCCCC(NC(=O)OC(C)(C)C)C(=O)O)cc1 (stereo not drawn) (tested in a mixture with another compound)	SKN-1 inh 35.1
CCC(=O)N1CCc2cc(S(=O)(=O)CCC(=O)NCc3cccc(OC)c3)ccc21	M1 antag 51.2
COc1ccc(NS(=O)(=O)c2ccc3c(c2)NC(=O)CCS3)cc1Cl	none
Cc1ccc(C)c(N2CCN(S(=O)(=O)c3ccc4c(c3)NC(=O)CS4)CC2)c1	none
CN1C(=O)C(C)(C)c2cc(S(=O)(=O)N3CCN(c4cccc(Cl)c4)CC3)ccc21	Myeloid diff 2 active
CCOC(=O)c1ccc(S(=O)(=O)N2CCC(C(=O)NCC3COc4ccccc4O3)CC2)cc1 (stereo not drawn)	none (no result: ATG4B inhibitor)
CCCCCCCCN1C(=O)[C@H](CC(=O)NCC23CC4CC(CC(C4)C2)C3)C[C@@]2(C(=O)OCC)CCCC=C12	none (no result: ATG4B inhibitor, CHRM1 PAM, M1 ag, M1 antag)
CC(=O)c1ccc(OCc2cc(C(=O)NC(C)c3cnn(C)c3)no2)cc1 (stereo not drawn)	none
O=C(CNc1cccc([N+](=O)[O-])c1)N/N=C/c1ccc(F)cc1	none
CCOC(=O)c1ccc(S(=O)(=O)N2CCN(C(=O)c3cc(=O)c4ccccc4o3)CC2)cc1	none
CCCCCC[n+]1c(-c2ccccc2)csc1Nc1ccccc1	none
CCN1/C(=C/c2cc[n+](C)cc2)C=Cc2cc(C)ccc21	Myeloid diff 2 active
C[n+]1c2n(c3ccccc31)N=C(c1ccc(Cl)cc1)CS2	Myeloid diff 2 active
O=C(Nc1ccccc1Cl)NN1CCCCCC1	none
Cc1cccc(C)c1NC(=O)C(=O)NCCc1c[nH]c2ccccc12	M1 ag 17
CN1CCN(c2nc(-c3cccs3)cs2)CC1	none
CCCC(O)(c1ccc(Cl)cc1)C(CN1CCOCC1)c1ccc(Cl)cc1 (stereo not drawn)	none
CCCOc1ccc(/C(O)=C2/C(=O)C(=O)N(c3cc(C)on3)C2c2ccc(C(=O)OC)cc2)cc1 (stereo not drawn)	SKN-1 inh 40
COc1ccccc1-n1c(-c2ccccc2)c[n+]2c1CCc1ccccc1-2	M1 antag 59.3
O=C(c1cc2ccccc2o1)N1CCCCCC1	none
CC1CCCCC1NC(=O)COCc1cc(-c2cccs2)on1 (stereo not drawn)	none
CCOCC(=O)N1CCCC(C(=O)OCC)C1 (stereo not drawn)	M1 antag 101.1
O=C(CSCc1ccc(Cl)cc1)N1CCOCC1	none
CC(=O)N(C)c1ccc(NC(=O)Nc2ccc(C)c(C)c2)cc1	M1 antag 26.8
Nc1ccc(C(=O)NCC(=O)O)cc1	Myeloid diff 2 active
CCN(CC)S(=O)(=O)c1ccc(C)c(NC(=O)COC(=O)[C@@H]2CCCN2C(=O)c2cccs2)c1	none
CCOC(=O)c1cnn(-c2ccccc2)c1-n1cccc1C(=O)C(=O)N(C)C	none
CCOC(=O)c1ccc(N=C2C(=S)N(c3ccc(C(=O)OCC)cc3)C(=N)N2/N=C/c2ccccc2)cc1	M1 antag 99
Cc1ccc(OCC(=O)Nc2ccc3c(c2)OC(F)(F)O3)c([N+](=O)[O-])n1	M1 antag 49
Clc1ccccc1OCc1nnc(-c2ccccc2Br)o1	none
O=C(Nc1cccc(Cl)c1Cl)C1CCN(C(=O)c2cccs2)CC1	none
O=C1c2[nH]nc(-c3ccccc3O)c2C(c2ccccc2)N1Cc1ccco1 (stereo not drawn)	Myeloid diff 2 active
COc1ccc(S(=O)(=O)N2CCCCCC2)cc1NC(=O)CN(C)Cc1ccc2c(c1)OCO2	Myeloid diff 2 active
CN1/C(=C\C=C(C#N)C#N)C(C)(C)c2ccccc21	none
C(=C\c1ccccc1)/CN1CCN(C(c2ccccc2)c2nnnn2C2CCCC2)CC1 (stereo not drawn)	M1 antag 54 (no result: ATG4B inhibitor)
COC(=O)c1cc2sccc2n1Cc1ccc(C)cc1	SKN-1 inh 38
CC(=O)C1CCC2C3CCC4=CC(=O)CCC4(C)C3C(O)CC12C (stereo not drawn)	none (no result: ATG4B inhibitor)
c1ccc(-c2ccc(-n3ccnc3)cc2)cc1	SKN-1 inh 82
CN(Cc1ccc(C#CCCO)cc1)CC1CCCN(CCc2ccc(Cl)cc2)C1 (stereo not drawn)	M1 antag 40.3
CCCCCCSc1ccc(-c2nc3ccc(Cl)cn3c2NC2CCCCC2)cc1	Myeloid diff 2 active
Cc1occc1-c1nnc(SCC(=O)Nc2ccccc2)n1C(C)c1ccccc1 (stereo not drawn)	none
Cc1nn(Cc2cccc(C(=O)NN)c2)c(C)c1Cl	Myeloid diff 2 active
CC1CCCN(c2ccc(C(=O)OCC(=O)N3c4ccccc4Sc4ccccc43)cc2[N+](=O)[O-])C1 (stereo not drawn)	M1 antag 35
Cc1cccc(C(=O)Nc2ccc(C(=O)N/N=C/c3ccco3)cc2)c1	none
Cc1ccc(CN2C3CCCC2CC(NC(=O)c2ccc(F)cc2)C3)cc1 (stereo not drawn)	none
COc1ccc(-c2n(CC(=O)OC3CC(C)CCC3C(C)C)c3ccccc3[n+]2C)cc1 (stereo not drawn)	M1 antag 28
Cc1c(C(=O)NCc2ccc3c(c2)OCCO3)sc(=O)n1Cc1ccccc1C(F)(F)F	Myeloid diff 2 active (no result: ATG4B inhibitor)
CC(C)CN1CC(C)C(=O)N(c2ccccc2)C1=O (stereo not drawn)	none
O=c1ccc(-c2ccc(S(=O)(=O)NCC3CCN(Cc4ccccc4F)CC3)s2)n[nH]1	M1 antag 93
Cc1ccc(SCCNC(=S)Nc2cc(C)cc(C)c2)cc1	none
Cc1nn(C)cc1CN1CCCC(C(=O)c2ccc(-c3ccccc3)c(F)c2)C1 (stereo not drawn)	M1 antag 52
O=C(NCc1cccnc1)c1cc(C2CCCCN2C(=O)c2cccs2)on1 (stereo not drawn)	none (no result: ATG4B inhibitor)
CCc1ccc(NCc2ccc(OC)c(Cn3ccnc3)c2)cc1	none
O=C1C=C(CCc2ccccc2)CCC1	none (no result: ATG4B inhibitor)
CCOc1ccccc1NC(=O)CSc1nc2[nH]ncc2c(=O)[nH]1	none
FC(F)Sc1nc2ccccc2[nH]1	none
OCC(O)CN1CCN(c2ccccc2)CC1 (stereo not drawn)	Myeloid diff 2 active
O=C(Nc1ccc(S(=O)(=O)NCc2ccccc2)cc1)Nc1ccc2c(c1)OCO2	M1 antag 27
CC(=O)N(/N=C1\Sc2ccccc2C1=O)c1ccccc1C	SKN-1 inh 40
CCN(CC)c1ccc(/C=C2\C(=N)N3N=C(CC(=O)N4CCOCC4)SC3=NC2=O)cc1	Myeloid diff 2 active
C=CCn1c(-c2cccc(Cl)c2)n[nH]c1=S	none
